The source of these data is PubChem BioAssay.

Assay [1] in a line: A549 cell viability effects, profiling panel, calcein-AM fluorescence, 48 h, basal (AID 1162). To be noted: higher = more signal.
Assay [2] in a line: adipocyte viability effects, profiling panel, cell-based, 3T3-L1 adipocytes, calcein-AM fluorescence, 48 h, basal (AID 1163). The note with it: 3T3-L1 adipocytes viability, higher = more signal.
A short description of assay [3]: HepG2 cell viability effects, profiling panel, calcein-AM fluorescence, 48 h, basal (AID 1164). The note with it: higher = more signal.
Assay [4] can be described thus: MM1S cell viability effects, profiling panel, calcein-AM fluorescence, 48 h, basal (AID 1165).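 Note: viability of MM1S multiple myeloma cells under basal unstimulated conditions.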 The note with it: higher = more signal.
Assay [5] can be described thus: basal RPMI8226 viability, no added stimulus, profiling panel, cell-based, calcein-AM fluorescence, 48 h, PK04 Diversity Set (AID 1166).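 Note: cells grown under basal conditions without added stimulus.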 The note with it: RPMI8226 myeloma viability, higher = more signal.
Assay [6] is described as follows: basal HepG2 mitochondrial membrane potential changes, profiling panel, cell-based, JC-1 fluorescence, 24 h, 100 nL compound (AID 1167). The note with it: higher = more signal.
Assay [7] can be described thus: basal 3T3-L1 adipocyte mitochondrial potential changes, profiling panel, cell-based, JC-1 fluorescence, 3T3-L1 adipocytes, 24 h, 100 nL compound (AID 1168). The note with it: JC-1 mitochondrial fluorescence, higher = more signal, called active from +8 up or from −8 down.
The nature of assay [8]: basal RPMI8226 mitochondrial membrane potential changes, profiling panel, cell-based, JC-1 fluorescence, 24 h, 100 nL compound (AID 1169). To be noted: RPMI8226 myeloma, JC-1 mitochondrial potential fluorescence, higher = more signal.
A short description of assay [9]: basal MM1S mitochondrial membrane potential changes, profiling panel, cell-based, JC-1 fluorescence, 24 h, 100 nL compound (AID 1170). The note with it: higher = more signal.
Assay [10] in a line: A549 lung cancer cell viability effects, profiling panel, resazurin fluorescence, 24 h, PK04 Diversity Set (AID 1171). To be noted: higher = more signal, called active from +8 up or from −8 down. Background: Alamar Blue is a resazurin reagent that responds to reducing activity.

Active and inactive are the calls of the source.
Note: test concentration not given here.

Consider `OCC1C=C(/C=C/c2ccccc2)CN1Cc1ccccc1Br` (stereo not given), for which the z-score was -0.58 in assay [1]; 1.21 in assay [2]; 0.0668 in [3]; -3.2 in [4]; -3.64 in [5]; 1.35 in assay [6]. Further, the z-score was 0.401 (inactive) in assay [7], -0.923 in [8], -1.87 in assay [9] and -0.535 (inactive) in assay [10].
On to `O=C(NC1CC1)[C@@H]1c2ccccc2C(=O)N(Cc2cc(F)cc(C(F)(F)F)c2)[C@H]1c1ccc(CO)cc1`, for which the z-score in assay [1] was 0.35; in assay [2], -0.392; in [3], -0.134; in [4], -1.65; in [5], 0.88; in assay [6] it was 0.86. Moreover, the z-score was -0.587 (inactive) in assay [7], 0.0276 in assay [8], -0.232 in [9] and 1.36 (inactive) in [10].
In the case of `OB1C=CCC(CCc2ccccc2)O1` (stereo not given), the z-score is 0.345 in [1]; 0.638 in [2]; 0.36 in assay [3]; 0.293 in [4]; 0.364 in assay [5]; 1.39 in assay [6]. The z-score is 0.244 (inactive) in [7], -0.855 in [8], 0.954 in assay [9] and -1.01 (inactive) in assay [10].
As to `C=C[C@H](C)[C@@H](OC(=O)Nc1ccc(SC)cc1)c1ccc(O)c2ccccc12`, the z-score is -0.89 in [1]; 0.0148 in assay [2]; -1.87 in assay [3]; -2.68 in assay [4]; -4.27 in assay [5]; -3.23 in assay [6]. In addition, the z-score in [7] is -0.475 (inactive); in [8], -0.934; in [9] it was -1.59; in assay [10], -0.774 (inactive).
With `NCCCCCNC(=O)[C@H]1C[C@H]2C(=O)N[C@@H](Cc3ccccc3)C(=O)N2[C@H]1c1cccc(OCCO)c1`, the z-score in [1] was 1.15; in [2], -0.14; in assay [3], 1.19; in assay [4], 0.079; in assay [5], 0.226; in [6], 0.96. Further, the z-score in [7] was -0.67 (inactive); in assay [8] it was -0.288; in assay [9], 0.948; in assay [10] it was 1.35 (inactive).
With `COC(=O)C(CC#Cc1ccc2c(c1)[C@]1(C(=O)N2)[C@H](c2ccccc2OCCO)N2[C@H](c3ccccc3)[C@H](c3ccccc3)OC(=O)[C@H]2[C@@H]1C(=O)O)C(=O)OC`, the z-score in assay [1] is 1.45; in assay [2], 0.0879; in assay [3], 1.38; in assay [4] it was -2.37; in [5] it was -2.41; in assay [6], 1.11. Also, the z-score in assay [7] was -0.847 (inactive); in assay [8], -0.214; in assay [9] it was -0.197; in assay [10] it was 0.917 (inactive).
As for `CN1C(=O)C2C=CC(C(O)C=Cc3ccc([N+](=O)[O-])cc3)N(Nc3ccccc3)C2C1=O` (stereo not given), the z-score in [1] was -0.598; in [2] it was -1.6; in assay [3] it was -0.432; in assay [4] it was -0.655; in assay [5] it was -0.997; in [6] it was -1.53. The z-score in [7] is -1.48 (inactive); in assay [8], -0.634; in [9], -0.681; in assay [10] it was -0.408 (inactive).
For `COC(=O)[C@H](Cc1ccccc1)N[C@H](/C=C/C1CC1)[C@@H](O)Cc1ccccc1`, the z-score in [1] was -0.531; in assay [2], -0.451; in assay [3], 0.021; in assay [4], 0.18; in assay [5], 0.732; in [6], 1.46. Also, the z-score was 0.792 (inactive) in assay [7], -0.52 in [8], -1.88 in assay [9] and 1.2 (inactive) in assay [10].
Turning to `CCN(CC)c1ccc(N2CC=CC34O[C@@H]5C=CCOC(=O)[C@@H]5[C@H]3C(=O)N(CCCCCCO)[C@@H]4C2=O)cc1` (stereo not given in full), the z-score in assay [1] is -0.705; in [2], 0.839; in assay [3] it was -0.0976; in assay [4], 1.4; in assay [5], 0.922; in assay [6], 0.554. The z-score in assay [7] was 1.21 (inactive); in [8] it was 0.267; in [9], -0.72; in [10], 1.37 (inactive).
Take `NCCCCCCNC(=O)[C@H]1C[C@H]2C(=O)N[C@@H](Cc3ccccc3)C(=O)N2[C@H]1c1cccc(OCCO)c1`: the z-score in [1] was 0.516; in assay [2], 0.454; in assay [3], -0.378; in assay [4], 0.456; in [5] it was 0.112; in [6] it was -0.215. For the same molecule, the z-score in assay [7] is 0.896 (inactive); in assay [8] it was -0.802; in assay [9], -0.531; in [10], 1.21 (inactive).
With `CC(C)CNC(=O)[C@@]1(Cc2ccccc2I)c2ccccc2C(=O)N(Cc2ccccc2C(F)(F)F)[C@H]1c1ccc(CO)cc1`, the z-score in assay [1] is -0.942; in assay [2] it was -0.716; in assay [3], -0.0693; in [4] it was -0.722; in assay [5], -0.548; in assay [6], 0.081. For the same molecule, the z-score in assay [7] is 0.752 (inactive); in assay [8] it was -0.844; in assay [9], -0.167; in assay [10], -0.328 (inactive).
On to `O=C1C2C=CC(C(O)c3ccc(-c4ccccc4)s3)N(Nc3ccccc3)C2C(=O)N1c1ccccc1` (stereo not given), for which the z-score is -0.574 in assay [1]; -1.35 in [2]; 0.128 in [3]; -0.338 in assay [4]; -1.45 in [5]; -1.75 in [6]. The z-score in assay [7] is 0.0226 (inactive); in assay [8] it was 0.054; in assay [9] it was -0.271; in assay [10] it was 0.0364 (inactive).
For `CC#CC(=O)Oc1ccc(Br)cc1C=CC(=O)OCC`, the z-score in assay [1] was -2.1; in assay [2] it was -1.04; in assay [3], -2.88; in assay [4], -3.18; in assay [5] it was -4.08; in assay [6], -1.65. Moreover, the z-score in assay [7] was -0.315 (inactive); in assay [8], -0.583; in [9], -1.84; in assay [10], -0.685 (inactive).
Turning to `O=C1C2C=CC(C(O)COCc3ccccc3)N(Nc3ccc([N+](=O)[O-])cc3)C2C(=O)N1c1ccccc1` (stereo not given), the z-score in assay [1] was -0.26; in assay [2] it was 0.619; in assay [3], -0.617; in [4], -0.105; in assay [5], -0.0326; in [6], -1.26. Moreover, the z-score in [7] is -1.67 (inactive); in assay [8], -0.25; in assay [9] it was -1.01; in assay [10], 0.315 (inactive).
